From PubChem BioAssay AID1159580 (chemical genetic matrix, 2015)
Hit rate of the full screen: of about 5,500 compounds, about 2,000 (36%) were called active. About 18% were inconclusive and are not listed. No stated cut-off is given here; in the data, active means normalized growth mostly below about 0.91 (no sharp cut-off); inconclusive means no clear call, values can overlap the other calls; inactive means mostly above about 0.92. The list shows a part of the results.

Test: chemical genetic growth profiling, strain panel (AID 1159580);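 further: tested at 20 µM; growth read once vehicle control cultures reached saturation at 30 °C; 1 = growth at the plate median or of vehicle wells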
Details: S. cerevisiae deletion strains, growth OD

Measured: normalized growth

COc1ccccc1N1CCN(CCN2C(=O)CC3(CCCC3)CC2=O)CC1
inactive: locus YER002W, strain NOP16, stronger effect = lower value 0.998 | locus YMR263W, strain SAP30, stronger effect = lower value 1 | locus YMR307W, strain GAS1, stronger effect = lower value 0.989 | locus YNL128W, strain TEP1, stronger effect = lower value 0.988 | locus YNL175C, strain NOP13, stronger effect = lower value 0.991 | locus YNL197C, strain WHI3, stronger effect = lower value 0.999 | locus YNL224C, strain SQS1, stronger effect = lower value 1 | locus YOR083W, strain WHI5 (second series), stronger effect = lower value 0.999 | locus YPL055C, strain LGE1, stronger effect = lower value 1 | locus YPL241C, strain CIN2, stronger effect = lower value 1.01
